This is part of a sample that, as a whole, favours compounds with a hit. Of some 83,000 tested, about 20% had one in any assay.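 How to read the values: 0–100, growth inhibition (40 = 60% inhibited); 0, no net growth; -100 to 0, cell death (-40 = 40% of starting cells died; -100 = all dead).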 A number with no mark means an inactive call. Calls of active or inactive are those of the source. Rule for the calls: active = growth percent below 10; inactive = the rest.
Tests used:
Assay in all cases: NCI-60 one-dose screen, 48 h (100 = growth as untreated, 0 = no growth, -100 = all killed)
Conditions in all cases: 10 µM unless noted
NCI-H23 lung = tested on: NCI-H23 lung
NCI-H226 lung = tested on: NCI-H226 lung
NCI-H322M lung = tested on: NCI-H322M lung
HOP-62 NSCLC = tested on: HOP-62 NSCLC
NCI-H460 lung = tested on: NCI-H460 lung
HOP-92 NSCLC = tested on: HOP-92 NSCLC
NCI-H522 lung = tested on: NCI-H522 lung
A549/ATCC NSCLC = tested on: A549/ATCC NSCLC
786-0 renal = tested on: 786-0 renal
COLO 205 colon = tested on: COLO 205 colon
DU-145 prostate = tested on: DU-145 prostate
K-562 leukemia = tested on: K-562 leukemia
MALME-3M melanoma = tested on: MALME-3M melanoma
MDA-MB-231 breast = tested on: MDA-MB-231 breast
RXF 393 renal = tested on: RXF 393 renal
SF-268 CNS = tested on: SF-268 CNS
SF-295 CNS = tested on: SF-295 CNS
SF-539 CNS = tested on: SF-539 CNS
UACC-257 melanoma = tested on: UACC-257 melanoma
M14 melanoma = tested on: M14 melanoma

Row | Compound | growth (NCI-H23 lung) | growth (NCI-H226 lung) | growth (NCI-H322M lung) | growth (HOP-62 NSCLC) | growth (NCI-H460 lung) | growth (HOP-92 NSCLC) | growth (NCI-H522 lung) | growth (A549/ATCC NSCLC) | growth (786-0 renal) | growth (COLO 205 colon) | growth (DU-145 prostate) | growth (K-562 leukemia) | growth (MALME-3M melanoma) | growth (MDA-MB-231 breast) | growth (RXF 393 renal) | growth (SF-268 CNS) | growth (SF-295 CNS) | growth (SF-539 CNS) | growth (UACC-257 melanoma) | growth (M14 melanoma)
1 | NC(=O)OCCn1cc(-c2nc(-c3c[nH]c4ncccc34)cs2)c2ccccc21 | 63.3% | 53% | 65.9% | 39.2% | 17.8% | 49.1% | 5.49% (active) | 36.9% | 42.9% | 4.32% (active) | 64.9% | 11.8% | 62.4% | 49.7% | 46.3% | 50% | 25.5% | 33.8% | 60.5% | 11.8%
2 | Cn1c(=O)c2c(nc(NC3=NS(=O)(=O)c4ccccc43)n2Cc2ccccc2)n(C)c1=O | 92.5% | 88.5% | 101% | 93.4% | 102% | 94% | 94.1% | 102% | 101% | 120% | 108% | 104% | 109% | 90.4% | 78.3% | 96.7% | 103% | 100% | 109% | 106%
3 | C=NNc1ccccc1 | 86.5% | 87.5% | 85.7% | 101% | 102% | 78.1% | 73.7% | 84.3% | 103% | 100% | 100% | 75.8% | 126% | 66.8% | 105% | 92.3% | 100% | 101% | 98.3% | 95.3%
4 | Cn1cc(-c2csc(-c3cn(C)c4ccc(Br)cc34)n2)c2cnccc21 | -28.7% (active) | 102% | -32.6% (active) | -79% (active) | -76.4% (active) | -90.9% (active) | -67.5% (active) | -75.1% (active) | -92.4% (active) | -77.8% (active) | -88.6% (active) | -67% (active) | -91.3% (active) | -84.7% (active) | -87.2% (active) | -73.8% (active) | -78.2% (active) | -93.1% (active) | -23.2% (active) | -80.4% (active)
5 | C=CC(=O)NCCOc1cccc(Nc2cc(NCCCNC(=O)C3CCC3)c(Br)cn2)c1 | -25.8% (active) | -14.1% (active) | -6.07% (active) | -22.4% (active) | -18% (active) | -28.5% (active) | -19.3% (active) | -16.7% (active) | -35.7% (active) | -42.7% (active) | 8.96% (active) | 9.43% (active) | -19% (active) | -25.6% (active) | -77% (active) | -25.3% (active) | 2.75% (active) | -58.3% (active) | -11.6% (active) | -18.7% (active)
6 | Cn1c(O)c(C(/C=C/c2ccccc2)=Nc2ccccc2N)c(=O)n(C)c1=O | 94.2% | 97.9% | 105% | 105% | 104% | 82.4% | 90.3% | 103% | 103% | 95% | 117% | 55.9% | 118% | 91.4% | 109% | 114% | 105% | 107% | 106% | 104%
7 | CCCCCCCCCCCCCCCCCCOc1ccccc1CC(=O)OCC[N+]1(C)CCOCC1 | 66.5% | 49.8% | 79.8% | 55.6% | 69.2% | 44.2% | 39.9% | 62.6% | 68.3% | 65.6% | 70.8% | 58% | 67.2% | 49.8% | 1.62% (active) | 36.2% | 87.3% | 71.6% | 103% | 69.9%
8 | CCCCCCCC/C=C\CCCCCCCCOc1ccccc1CC(=O)NCC[N+]1(C)CCCCC1 | 58.9% | 67.1% | 96.5% | 75.9% | 50.4% | 48.1% | 38% | 66.3% | 96.8% | 23% | 67.1% | 36.3% | 69.8% | 59.8% | 28.6% | 39.2% | 97.4% | 95.1% | 61.5% | 65.5%
9 | N#C/C(=C\c1ccc(-c2ccc(Cl)cc2)o1)c1ccc(Cl)cc1 | 63.2% | 30% | 69.2% | 46.8% | 10.3% | 5.34% (active) | 81% | 35.4% | -0.442% (active) | 77.1% | 82.1% | 82.4% | 62.9% | 32.6% | 62.8% | 81.2% | 51.9% | 56.9% | 100% | 81.4%
10 | CN(CCC#N)c1ccc(/C=C2\NC(=O)NC2=O)cc1 | 89.5% | 96.7% | 103% | 99.3% | 98.4% | 79.2% | 38.7% | 111% | 88% | 95.8% | 124% | 107% | 113% | 101% | 113% | 117% | 112% | 91.3% | 93.4% | 96.4%
11 | CC[C@H](CC[C@@H](C)[C@H]1CC[C@H]2[C@@H]3CC[C@@H]4CC(=O)/C(=C\c5ccncc5)C[C@]4(C)[C@H]3CC[C@]12C)C(C)C | 99.4% | 103% | 98.3% | 99.3% | 109% | 91.5% | 95.3% | 99.2% | 95.7% | 107% | 109% | 97% | 100% | 104% | 109% | 107% | 99.2% | 103% | 106% | 104%
12 | CCN1CCN(CC(=O)Nc2nc3ccc(NCc4ccc(Br)cc4)cc3s2)CC1 | 70.4% | 64.6% | 84.9% | 64.8% | 26.3% | 40.9% | 99.5% | 64.5% | 61.3% | -48.9% (active) | 83.9% | -49.7% (active) | -68.2% (active) | 45.6% | 63.9% | 72.1% | 86.4% | 39.2% | 17.7% | -56.2% (active)
13 | Nc1c(C(=O)Nc2ccncc2)sc2nc3c(cc12)CCCCC3 | 61.8% | 72.3% | 99.9% | 81.8% | 81.6% | 73% | 73.9% | 89.5% | 79.1% | 86.5% | 89.2% | 51.8% | 90.6% | 90.9% | 84.2% | 99.5% | 71.5% | 73.2% | 76% | 91.9%
14 | Fc1ccc2c(c1)c(-c1nc(-c3c[nH]c4ncccc34)cs1)cn2CCCN1CCOCC1 | 76% | 59.3% | 80.9% | 49.9% | 37.8% | 23.5% | 41.3% | 42.6% | 57.3% | 18.1% | 79.8% | 1.71% (active) | 59.2% | 36% | 39.5% | 50.8% | 27.5% | 67.3% | 83% | 34.7%

Source: PubChem BioAssay (NCI)
